# Results as given in the supplement of paper PMC6555819.
# Tested on: THRa:RXRa (NR concentration 90 nM, RXRa partner concentration 90 nM)
# Assay: PBM binding z-score (relative to random genomic background probes); higher = stronger binding; sequences stand for … in GC…GCGATTGACAGCGTAGAATGAAGG
# Method in brief: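 Custom Agilent 4×180K protein-binding microarrays carried double-stranded probes, each with a 34-nt variable region. These regions held direct-repeat seeds, single-nucleotide variants, half-site ablations and random human genomic background sequences. Ligand-free nuclear receptor dimers were incubated on the arrays for 1 h, antibodies against each partner (one per run) detected binding, and scanned fluorescence was regression-normalized. Binding z-scores take the random background probes as reference.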
row,Sequence,PBM binding z-score
1,AATACAGGGTCATCGTAGGCCAGAGTTCGCACAG,4.77
2,CCTATTAGTTGACCATAAGGGAAACCGAAGCTCG,0.545
3,CCGAGCAGGCCAGGGTCACTCAAGCATTTCGCTT,2.91
4,CTCGAAAGGTCGTGCTCAGGTGTGTATACCAAAC,3
5,CCTCGGAGGACAACACGAGGTCAGAGCTGCCAGA,3.57
6,TCTGCTAGGTCAGTTGGTCAGCAAACGAGCTGCC,1.35
7,GCATATAGGTAATACAAGGTGAAAGTACGATTGT,4.29
8,ATCTCTAGGTACAAGTTCAGTGAATCCCGAGGAT,0.819
9,ATCGAAAGATCGAAGGTGAGTATACCCACCCGAA,0.17
10,CCTAGCAGGCCAATCTGGGTCACTGAAGGCTTGA,3.79
11,CCAGACAGGTGAAAGGTAACTCATTCTGGTACGC,1.13
12,ATCTCTAGGTAACACTCAGTTCAGTGAAGAACGC,1.64
13,ACTTACGGGTCAAAGAGGTTATAGCACGCGTATA,3.45
14,CCTATTAGTTGACGATAAGGGCAACCGAAGCTCG,1.57
15,GCTTACGGGTCAAAGGATATAGCATGAATAGAAT,2.22
16,ACAGACAGCTGATGAAGGTAACTCAGGCTATCAT,0.595
17,GGAACGAGGGCAAAGTTGATAGCGTCTGTCGACG,1.38
18,TTACCAAGGTGAAGATCGTTGATCCCTCTGTAGA,1.58
19,TATTGTAGATCAAGCAGGTTAAGAAAGCCTGAGT,0.288
20,CCTCGGAGGACAGAAGGTCAGTGCTGTCCGCTTT,1.88
21,GCTATTAGTTGAAAGGGCAACAGAATGATTCTCG,0.672
22,TAGCCTAGGTCATTGGCCAGTATACCACGCGAAC,2.66
